Shown are actives, neighbours in structure and some others; about 12% of the full set was active somewhere.
SARS PLpro yeast: blocks SARS-CoV papain-like protease in a yeast assay; S. cerevisiae expressing SARS-CoV PLpro, growth rescue; Potency, µM (highest dose often 32.9 µM), for the others: at the highest dose activity, positive = growth rescue, hits mostly activators; actives 0.19% (n = 330,000); AID 485353; calls by dose curve; note: 0% is about no effect; nearly all actives have a fitted effect of over 55% in size
Pf growth 48h: P. falciparum growth inhibition at 48 hours (one generation) | P. falciparum luciferase growth in erythrocytes, 48 h | Potency, µM (top dose mostly 28.7 µM), inactives show top-dose activity change, negative = inhibition, most hits filed as inhibitors | actives 5.9% (n = 310,000); note: % is set by controls: 0 for no effect and ±100 for the full control effect
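Growth was read as firefly luciferase luminescence after a 48 h, 37 C, 5% CO2 exposure of compounds to reporter-bearing P. falciparum cultures (0.1% parasitemia, 2% hematocrit final) in Albumax-supplemented RPMI 1640.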
Pf growth 96h: inhibits malaria parasite growth, 96 h; P. falciparum luciferase reporter growth, 96 h; Potency, µM (top dose mostly 28.7 µM), inactives show at the highest dose activity change, negative = inhibition, usual class: inhibitors; actives 6.9% (n = 320,000); AID 504834; note: % is set by controls: 0 for no effect and ±100 for the full control effect
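P. falciparum expressing integrated firefly luciferase, in erythrocytes at 2% hematocrit, 0.05% parasitemia, incubated with compounds 96 h at 37 C, 5% CO2. Growth inhibition read as loss of luminescence; two-generation exposure targets delayed-death apicoplast inhibitors.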
HCV inhibitor: HCV inhibition | Potency, µM (highest dose often 41.8 µM), inactives show top-dose activity change, negative = inhibition, usual class: inhibitors | actives 3.4% (n = 340,000) | Huh7.5.1 HCVcc-Cre infection, luciferase reporter, 44 h | AID 651820; note: % is set by controls: 0 for no effect and ±100 for the full control effect
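HCVcc-Cre virus at an moi near 0.5 was added right after compound to cells cultured 4 h from seeding (1,000 cells/well). Luciferase activity was determined 44 h later, 15 min after substrate addition at RT.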
AMA1 RON2 block: AMA1-RON2 (P. falciparum) interaction inhibition. Potency, µM (top dose mostly 58.2 µM), without a hit: top-dose activity change, negative = inhibition, most hits filed as inhibitors. actives 0.2% (n = 360,000). AlphaScreen AMA1-biotinylated RON2 peptide binding;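 note: 0% = vehicle wells and -100% = peptide control; nearly all actives have a fitted effect of over 45% in size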
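AMA1 (3D7) with his tag at 25 nM final met compounds first, then biotinylated RON2 peptide at 25 nM; detection used donor plus acceptor beads, 10 µg/mL apiece, read by AlphaScreen after 30 min at room temperature.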
NS1 function inh: blocks influenza NS1 protein function. Potency, µM (highest dose often 46.1 µM), without a hit: top-dose activity, positive = more growth. actives 0.4% (n = 270,000); calls by dose curve; note: actives are rising curves; nearly all actives have a fitted effect of over 50% in size
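S. cerevisiae expressing influenza A NS1, grown in glucose, washed, then diluted 1:100 into pH 6.0 -URA galactose medium with 23 nl compound. Growth recovery read as OD600; NS1-free strain serves as control.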
* marks the source's active call; other numbers are inactive results; ? = inconclusive; . = no result shown; ! = not confirmed by another sample; [ ] = another dose, or the depositor's remark. Unless noted, calls come from the whole dose curve; as a rule, active = well fitted curve in the direction sought with a large enough effect; inconclusive = small, poorly fitted or top-dose-only effect, or another doubt; inactive = no such curve, though single readings can be large; an effect the other way counts as inactive or inconclusive. Potency is the fitted concentration of half-maximal effect.

SMILES	SARS PLpro yeast	Pf growth 48h	Pf growth 96h	HCV inhibitor	AMA1 RON2 block	NS1 function inh
O=C(O)c1cc2c([nH]c1=O)CCCC2	1%	15%	35%	-1%	1%	?
O=C(CSc1cn(CCNC(=O)c2ccccc2)c2ccccc12)NCc1ccco1	-1%	.	?	-22%	2%	-6%
COc1cccc(OC)c1C(=O)Nc1cc(C)nn1-c1nc2ccccc2[nH]1	23%	9.3µM*	7.4µM*	11µM*	82%	1%
Cc1oc2c(CN3CCC(C)CC3)c(O)ccc2c(=O)c1-c1ccccc1	0%	2.9µM*	4.1µM*	5%	0%	-1%
COc1ccc(-c2c[n+](CC(=O)c3cccs3)c3n2CCC3)cc1	1%	2.3µM*	?	?	-13%	10%
COC(=O)c1ccccc1S(=O)(=O)N1CCC(C(=O)OCC(=O)c2ccccc2OC)CC1	1%	10µM*	?	-4%	-22%	.
C=CCNc1nc(C(=O)OC(C)C(=O)c2ccc(C)cc2)cs1 (configuration not stated)	2%	.	.	-20%	6%	.
Cc1ccc([N+](=O)[O-])cc1S(=O)(=O)NCCc1c(C)[nH]c2c(C)cccc12	14%	10%	9.3µM*	-9%	-3%	8%
O=C(CSc1ncnc2c1oc1ccccc12)Nc1nc2ccccc2s1	-2%	?	1%	7%	102%	0%
CCNc1nc(OC)nc(N2CCC(Cc3ccccc3)CC2)n1	-11%	-14%	13µM*	?	-1%	0%
COc1cc(OC)cc(N(C(=O)c2snc(C(N)=O)c2N)C(C(=O)NCC2CCCO2)c2ccc(C)o2)c1 (configuration not stated)	2%	4.7µM*	36%	.	.	21%
Nc1nc(N)c(C=Nc2ccc(Br)cc2)c(Nc2ccc(Br)cc2)n1	-7%	0.59µM*	0.33µM*	?	0%	4%
COc1ccccc1C(=O)NCCC(=O)NCc1ccccn1	-4%	2%	-23%	0%	7%	.
O=C(CSc1nnc(Cc2cc(=O)[nH]c(=O)[nH]2)n1-c1ccccc1)N1CCCc2ccccc21	-5%	-7%	-27%	-2%	-6%	14%
C=CCn1c(=O)c2ccccc2n2c(SCC(=O)Nc3sc(C(=O)N(CC)CC)c(C)c3C(=O)OCC)nnc12	7%	12µM*	0%	6.3µM*!	9%	1%
CCCC(=O)O[C@]1(C(=O)CO)CCC2[C@@H]3CCC4=CC(=O)CC[C@]4(C)C3C(O)C[C@]21C (some centres not stated)	.	-10%	?	.	.	.
Cc1ccc(OCC(=O)Nc2ccc(N3CCN(C(=O)c4ccco4)CC3)cc2)cc1	-2%	?	5.2µM*	?	11%	2%
Cc1ccc(C(=O)CC(=O)c2ccccc2)cc1	?	45%	3.7µM*	4%	101%	-33%
CCN1CCN(Cc2cc(Br)ccc2O)CC1	9%	13µM*	.	35µM*	-5%	10%
Cc1ccc(O)c(-c2cc(-c3ccccc3[N+](=O)[O-])[nH]n2)c1	-36%	?	189%	-23%	46%	-32%
CNS(=O)(=O)c1cnccc1N1CCN(C)CC1	-21%	4%	-12%	15%	1%[2.32 µM]	-5%
COc1ccc(/C=C/C(=O)NC2CCN(Cc3ccccc3)CC2)cc1OC	0%	?	?	-17%	-7%	-15%
O=C(O)c1cc([N+](=O)[O-])cc([N+](=O)[O-])c1N1CCN(c2cccc(C(F)(F)F)c2)CC1	0%	15%	26%	14%	-3%	7%
Cc1sc2ncn(CC(=O)NCC3COc4ccccc4O3)c(=O)c2c1S(=O)(=O)N1CCCCC1 (configuration not stated)	-1%	6%	-48%	11%	-7%	.
CCSc1ccc2cc(OC)ccc2[n+]1CC	0%	0.74µM*	?	-13%	0%	.
SMILES	SARS PLpro yeast	Pf growth 48h	Pf growth 96h	HCV inhibitor	AMA1 RON2 block	NS1 function inh
Oc1ccccc1Nc1nc(-c2ccccc2O)nc2ccccc12	0%	1µM*	1.3µM*	?	0%	2%
O=c1c(S(=O)(=O)c2ccc(Cl)cc2)cn(Cc2ccccc2)c2ccc(F)cc12	-4%	?	12µM*	-20%	16%	7%
COc1nc(NCc2ccco2)nc(N2CCC(C)CC2)n1	17%	?	-14%	-23%	0%	-21%
CS(=O)(=O)n1nc(OC(=O)c2cccc3ccccc23)cc1N	-7%	20%	5.2µM*	8%	-19%	5%
O=C(CCc1nnc2ccc(NCc3ccco3)nn12)Nc1ccccc1F	-3%	22%	32%	1%	8%	2%
CNc1ccccc1C(C)(C)c1cc(-c2ccc(F)cc2)no1	-14%	?	8.3µM*	4µM*	-12%	-10%
NC(=O)c1ccc(C2SCC(=O)N2Cc2ccccc2)cc1 (configuration not stated)	2%	2%	?	17%	-1%	2%
Cc1cccc[n+]1CC(=O)N1c2ccccc2Sc2ccccc21	?	3.7µM*	0%	24%	13%	-4%
Cc1cc(C)cc(N(C(=O)c2snc(C(N)=O)c2N)C(C(=O)NCC2CCCO2)c2ccc(C)o2)c1 (configuration not stated)	-2%	?	?	?	-12%	?
Cn1c(-c2ccc(Br)cc2)cnc1NCc1ccc(C#N)cc1	-4%	?	?	-13%	?	-21%
c1coc(CN2CCN(C(c3cccs3)c3nnnn3C3CCCC3)CC2)c1 (configuration not stated)	0%	8%	32%	12%	0%	5%
COc1cc(C)c(NC(=S)Nc2cccc(Cl)c2C)cc1OC	-4%	12%	0%	6%	10%	14%
CCOC(=O)C1CCN(S(=O)(=O)CCNC(=O)c2ccc(F)cc2)CC1	12%	?	8%	-5%	-5%	.
Cc1ccc(S(=O)ONc2cccc(NOS(=O)c3ccc(C)cc3)c2)cc1 (configuration not stated)	.	.	.	.	-2%	.
CCc1ccc(C(=O)c2cnc3ccc(OC)cc3c2N2CCN(CC)CC2)cc1	0%	-27%	36%	?	-22%	.
CCOC(=O)c1sc(NC(=O)CSc2nnnn2-c2ccc(C)cc2)c(C(=O)OCC)c1C	0%	?	5.2µM*	?	-9%	-9%
Cc1ccc(C(C)C)cc1NC(=O)Nc1ccc([N+](=O)[O-])cc1	-12%	4.1µM*	3.3µM*	13µM*	-15%	-118%
CN(C)CCN=Cc1c(O)n(-c2ccc(S(=O)(=O)N3CCOCC3)cc2)c(=O)c2ccccc12	-1%	-5%	1%	16%	65%	.
CC(C)CCNC(=O)c1c(N)n(Cc2ccc3c(c2)OCO3)c2nc3ccccc3nc12	-4%	.	12µM*	2%	3%	3%
Cc1cc(C)c(C)c(S(=O)(=O)N2CCN(CC(=O)c3c(N)n(Cc4ccccc4)c(=O)n(C)c3=O)CC2)c1C	3%	5.9µM*	?	?	0%	-21%
Cc1cccc(C)c1NC(=O)CS(=O)CC(=O)NCC1OCCc2ccccc21 (configuration not stated)	0%	5%	-19%	-9%	10%	.

Compound activity as filed in PubChem BioAssay.
